Data published in PubChem BioAssay (NCATS).
Values without a mark were called inactive. Results filed as inconclusive are left out. A call without a number means that no potency is given here. Calls of active or inactive are those of the source. Unless noted, calls come from the whole dose curve; as a rule, active = well fitted curve in the direction sought with a large enough effect; inconclusive = small, poorly fitted or top-dose-only effect, or another doubt; inactive = no such curve, though single readings can be large; an effect the other way counts as inactive or inconclusive.

What was measured:
[1] = target: Rap guanine nucleotide exchange factor 3 (Homo sapiens) (UniProt O95398); experiment: Confirmatory qHTS for antagonist of cAMP-regulated guanine nucleotide exchange factor 3 (EPAC1) (AID 1645880); conditions: EPAC1 Rap1B-BODIPY-GDP exchange, fluorescence; activity, negative = inhibition: at 115 µM (top of the series); note: nearly all actives have a fitted effect of over 55% in size; note: potency is the fitted concentration of half-maximal effect
Rap guanine nucleotide exchange factor 3 (Homo sapiens), sequence (O95398 whole entry, looked up): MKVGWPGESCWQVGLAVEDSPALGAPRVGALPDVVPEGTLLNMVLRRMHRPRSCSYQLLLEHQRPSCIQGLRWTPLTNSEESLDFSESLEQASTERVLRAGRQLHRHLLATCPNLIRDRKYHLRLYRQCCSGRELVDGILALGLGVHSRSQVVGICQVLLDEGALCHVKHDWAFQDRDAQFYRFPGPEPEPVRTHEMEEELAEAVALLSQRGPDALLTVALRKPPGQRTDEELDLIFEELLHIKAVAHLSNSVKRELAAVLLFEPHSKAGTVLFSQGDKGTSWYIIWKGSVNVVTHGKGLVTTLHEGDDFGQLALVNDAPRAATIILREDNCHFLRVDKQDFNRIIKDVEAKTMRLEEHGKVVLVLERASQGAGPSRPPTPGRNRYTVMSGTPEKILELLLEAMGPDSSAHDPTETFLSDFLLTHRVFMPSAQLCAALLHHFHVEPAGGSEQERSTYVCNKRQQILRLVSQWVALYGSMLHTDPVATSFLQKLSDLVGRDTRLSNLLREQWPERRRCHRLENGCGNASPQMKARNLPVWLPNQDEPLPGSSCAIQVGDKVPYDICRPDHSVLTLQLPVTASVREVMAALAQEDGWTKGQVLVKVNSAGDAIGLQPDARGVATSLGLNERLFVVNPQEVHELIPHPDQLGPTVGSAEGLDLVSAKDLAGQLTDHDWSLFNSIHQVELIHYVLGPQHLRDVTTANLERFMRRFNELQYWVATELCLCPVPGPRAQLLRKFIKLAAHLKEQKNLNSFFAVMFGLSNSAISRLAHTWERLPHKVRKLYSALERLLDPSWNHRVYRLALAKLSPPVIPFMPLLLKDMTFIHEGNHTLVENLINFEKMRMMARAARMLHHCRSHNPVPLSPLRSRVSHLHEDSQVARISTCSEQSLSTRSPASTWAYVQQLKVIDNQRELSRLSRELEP
Method in brief: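 Released BODIPY-GDP fluoresces less than Rap1-bound BODIPY-GDP; the signal is followed at 480/540 nm at 5-min intervals over 30 min, after 5 min at room temperature. Reactions contain 100 nM EPAC1, 250 nM RAP1B-BODIPY-GDP and 50 uM GDP; results are normalized to ATA and DMSO.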

[2] = target: Rap guanine nucleotide exchange factor 4 (Homo sapiens) (UniProt Q8WZA2); experiment: Confirmatory qHTS for agonist of cAMP-regulated guanine nucleotide exchange factor 4 (EPAC2) (AID 1645884);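 note: nucleotide exchange releases bodipy-GDP from Rap1 and this lowers its fluorescence; potency is the fitted concentration of half-maximal effect; nearly all actives have a fitted effect of over 65% in size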
Rap guanine nucleotide exchange factor 4 (Homo sapiens), sequence (Q8WZA2 whole entry, looked up): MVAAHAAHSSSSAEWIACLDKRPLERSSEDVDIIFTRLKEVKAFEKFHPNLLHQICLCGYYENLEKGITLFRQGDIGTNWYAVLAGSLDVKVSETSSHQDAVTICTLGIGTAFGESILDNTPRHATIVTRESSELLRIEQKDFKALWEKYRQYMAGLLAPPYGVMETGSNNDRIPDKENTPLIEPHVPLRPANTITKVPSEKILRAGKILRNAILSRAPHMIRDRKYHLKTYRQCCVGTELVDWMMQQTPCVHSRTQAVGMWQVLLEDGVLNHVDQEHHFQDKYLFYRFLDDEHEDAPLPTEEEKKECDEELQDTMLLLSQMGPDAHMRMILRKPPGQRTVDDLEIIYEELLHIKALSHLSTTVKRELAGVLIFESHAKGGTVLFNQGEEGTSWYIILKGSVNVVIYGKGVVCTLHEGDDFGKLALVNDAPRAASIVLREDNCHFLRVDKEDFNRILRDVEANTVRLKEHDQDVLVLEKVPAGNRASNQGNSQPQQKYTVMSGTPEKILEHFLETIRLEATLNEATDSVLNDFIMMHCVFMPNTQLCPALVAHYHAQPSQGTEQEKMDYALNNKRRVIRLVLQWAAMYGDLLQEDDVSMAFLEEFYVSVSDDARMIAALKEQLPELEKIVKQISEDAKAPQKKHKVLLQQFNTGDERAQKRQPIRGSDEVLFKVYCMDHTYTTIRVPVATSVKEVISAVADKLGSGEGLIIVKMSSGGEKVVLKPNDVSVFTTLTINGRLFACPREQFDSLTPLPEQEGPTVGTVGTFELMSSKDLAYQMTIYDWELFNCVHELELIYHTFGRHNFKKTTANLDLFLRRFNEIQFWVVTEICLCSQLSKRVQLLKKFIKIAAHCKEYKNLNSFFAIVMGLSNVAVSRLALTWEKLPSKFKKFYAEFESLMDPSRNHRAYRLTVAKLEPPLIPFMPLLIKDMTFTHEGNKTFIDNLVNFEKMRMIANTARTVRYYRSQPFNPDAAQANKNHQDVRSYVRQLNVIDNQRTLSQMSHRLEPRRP

[3] = target: Rap guanine nucleotide exchange factor 3 (Homo sapiens) (UniProt O95398); experiment: Counterscreen qHTS for antagonist of cAMP-regulated guanine nucleotide exchange factor 3 (EPAC1) (AID 1645888); note: potency is the fitted concentration of half-maximal effect
Method in brief: (§1)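 Rap1B–BODIPY-GDP (250 nM) with 50 uM GDP; compounds pin-transferred to 9.74 nM–152 uM final (activator) or from 7.32 nM upwards (inhibitor). Fluorescence Ex/Em 480/540 nm read at 5 and 30 min, then after adding cAMP or buffer, at room temperature.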

[4] = target: Rap guanine nucleotide exchange factor 4 (Homo sapiens) (UniProt Q8WZA2); experiment: Confirmatory qHTS for antagonist of cAMP-regulated guanine nucleotide exchange factor 4 (EPAC2) (AID 1645885); note: nearly all actives have a fitted effect of over 25% in size; note: potency is the fitted concentration of half-maximal effect
[5] = target: Rap guanine nucleotide exchange factor 3 (Homo sapiens) (UniProt O95398); experiment: Counterscreen qHTS for agonist of cAMP-regulated guanine nucleotide exchange factor 3 (EPAC1) (AID 1645889); note: nearly all actives have a fitted effect of over 40% in size; note: potency is the fitted concentration of half-maximal effect
Method in brief: as §1

[6] = target: Lysosomal acid glucosylceramidase (Homo sapiens) (UniProt P04062); experiment: Glucocerebrosidase-p2 (AID 348; in the data active = potency below about 10 µM; note: potency is the fitted concentration of half-maximal effect); conditions: purified GBA, blue fluorogenic substrate, 40 min
Lysosomal acid glucosylceramidase (Homo sapiens), sequence (P04062 whole entry, looked up): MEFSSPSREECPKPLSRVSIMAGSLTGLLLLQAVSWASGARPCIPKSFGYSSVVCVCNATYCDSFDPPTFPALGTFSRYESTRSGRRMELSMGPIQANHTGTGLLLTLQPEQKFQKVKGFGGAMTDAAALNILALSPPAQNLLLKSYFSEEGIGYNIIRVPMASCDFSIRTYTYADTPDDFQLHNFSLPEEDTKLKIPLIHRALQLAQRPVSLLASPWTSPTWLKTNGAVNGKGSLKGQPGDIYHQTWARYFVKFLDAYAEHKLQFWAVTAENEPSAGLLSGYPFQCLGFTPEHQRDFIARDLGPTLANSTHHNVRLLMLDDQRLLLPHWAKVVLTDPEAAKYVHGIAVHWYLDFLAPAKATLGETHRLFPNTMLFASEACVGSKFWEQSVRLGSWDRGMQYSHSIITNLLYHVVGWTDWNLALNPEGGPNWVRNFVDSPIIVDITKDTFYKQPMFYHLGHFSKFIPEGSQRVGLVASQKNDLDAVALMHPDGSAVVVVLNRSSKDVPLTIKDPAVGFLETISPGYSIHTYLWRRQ
Method in brief: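 Normal human glucocerebrosidase (0.2 nM) with blue fluorogenic substrate (80 uM final) in citrate/phosphate pH 5.9 with 10mM sodium taurocholate, 0.01% tween-20; 40 min RT, NaOH/glycine stop; fluorescence Ex 365/Em 440; AC50 from a titration from 0.6 nM upwards.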

[7] = AP1 Signaling Pathway (AID 357; active = well fitted curve in either direction with a large enough effect, not every such curve was filed as active;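 note: ME-180 reporter cells stimulated with EGF at its EC50 level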); conditions: ME-180 (cervical carcinoma) AP-1-bla reporter, EGF-induced, beta-lactamase ratio, 5 h; at 7.69 µM (top of the series) unless noted
Method in brief: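 In this screen, ME-180 cells in Opti-MEM with 0.5% dialyzed FBS received EC50 EGF and compound titrations for 5 h. AP-1 reporter beta-lactamase was detected via CCF4 ratio, giving AC50 for positive and negative modulators.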

[8] = target: Cytochrome P450 1A2 (Homo sapiens) (UniProt P05177); experiment: p450-cyp1a2 (AID 410; calls by dose curve; note: potency is the fitted concentration of half-maximal effect)
Method in brief: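 Read-out is luminescence from luciferin produced by CYP1A2 demethylation of Luciferin-ME (100uM, at Km). Detection reagent stopped the 60 min NADPH-dependent reaction; signals were normalized to 57 uM furafylline.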

[9] = NFAT Signaling Pathway (AID 444; active = well fitted curve in either direction with a large enough effect, not every such curve was filed as active;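 note: carbachol stimulus at about its EC50 of 1 µM final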); conditions: Jurkat NFAT-bla M1, carbachol, beta-lactamase ratio, 5 h; at 7.69 µM (top of the series) unless noted
Method in brief: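 Jurkat cells with NFAT-driven β-lactamase reporter and co-expressed M1 receptor, stimulated with carbachol (final 1 uM, ~EC50), compound titration, 5 h at 37 °C. CCF4 loaded 1 h at RT; 460/530 nm ratio gave %activity and AC50.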

[10] = Stat Signaling Pathway (AID 446; active = well fitted curve in either direction with a large enough effect, not every such curve was filed as active;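 note: ME-180 cervical cancer cells given 40 pM IL-6 alongside compound; SIE-controlled beta-lactamase reporter measured as 460/530 nm FRET emission ratio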)
Method in brief: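 Overnight-plated ME-180 cells bearing a STAT Inducible Element beta-lactamase reporter; 5 h co-exposure to compound and 40 pM IL-6; values normalized to 300 pM IL-6 and 125 nM JAK inhibitor controls.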

[11] = target: Glucocorticoid receptor (Homo sapiens) (UniProt P04150); experiment: GR-GFP Redistribution (AID 450;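 active = compounds whose dose series gives a full or clear partial fitted curve of increased nuclear translocation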; note: potency is the fitted concentration of half-maximal effect); conditions: U2OS GR-GFP nuclear translocation, laser cytometry, 2 h
Glucocorticoid receptor (Homo sapiens), sequence (P04150 whole entry, looked up, the tested form may be a part): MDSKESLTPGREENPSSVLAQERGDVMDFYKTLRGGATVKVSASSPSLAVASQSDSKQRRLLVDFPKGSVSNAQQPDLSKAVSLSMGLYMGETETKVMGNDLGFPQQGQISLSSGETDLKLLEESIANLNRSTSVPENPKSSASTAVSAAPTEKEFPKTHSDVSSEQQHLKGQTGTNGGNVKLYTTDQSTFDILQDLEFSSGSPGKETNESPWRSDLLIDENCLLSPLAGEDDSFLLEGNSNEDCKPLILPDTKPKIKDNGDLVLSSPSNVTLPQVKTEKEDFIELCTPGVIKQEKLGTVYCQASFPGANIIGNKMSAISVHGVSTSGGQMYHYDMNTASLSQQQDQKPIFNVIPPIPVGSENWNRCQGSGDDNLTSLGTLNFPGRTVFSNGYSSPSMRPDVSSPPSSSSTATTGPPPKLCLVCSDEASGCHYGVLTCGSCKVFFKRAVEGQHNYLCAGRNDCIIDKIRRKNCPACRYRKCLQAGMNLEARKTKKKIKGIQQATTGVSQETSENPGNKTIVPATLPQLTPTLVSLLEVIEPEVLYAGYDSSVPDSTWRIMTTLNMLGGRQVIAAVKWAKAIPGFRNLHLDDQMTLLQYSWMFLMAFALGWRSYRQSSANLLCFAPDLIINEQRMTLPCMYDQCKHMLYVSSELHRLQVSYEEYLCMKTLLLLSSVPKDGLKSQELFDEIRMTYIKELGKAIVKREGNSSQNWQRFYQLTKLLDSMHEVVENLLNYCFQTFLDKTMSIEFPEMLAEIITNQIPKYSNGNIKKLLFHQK

[12] = target: Glucocorticoid receptor (Homo sapiens) (UniProt P04150); experiment: GR-EFC Redistribution (AID 451; calls by dose curve; note: potency is the fitted concentration of half-maximal effect); conditions: CHO-K1 GR-EFC translocation, beta-gal luminescence, 2 h
Method in brief: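 CHO-K1 cells expressing nuclear EA and GR-ED fragments of b-gal; compounds titrated up to 46 uM final, 2 h at 37 C. GR nuclear translocation read as complemented b-gal luminescence after 1 h RT detection.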

[13] = target: Mitogen-activated protein kinase 10 (Mus musculus) (UniProt Q61831); experiment: JNK3 AlphaScreen Assay (AID 530; active = well fitted curve in either direction with a large enough effect, not every such curve was filed as active;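 note: kinase came from lysate of stimulated human HepG2 cells; signal reports phosphorylation of biotinylated GST-cJun 1-79 at Ser73 with 10 µM ATP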)
Method in brief: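 HepG2 lysate (IL-1b/TNFa pre-activated) + biotin-GST-cJun 1-79 + anti-pSer73 cJun; cpd titration, 15 min RT; ATP 10 uM start; Tris pH 7.6, MgCl2, DTT, vanadate; beads in EDTA buffer; AlphaScreen.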

[14] = target: 3',5'-cyclic-AMP phosphodiesterase 4B (Homo sapiens) (UniProt Q07343); experiment: qHTS Assay for Inhibitors of PDE-IV (AID 607; active = well fitted activation curve with a large enough effect in the main read-out, with a control signal flat, not every such curve was filed as active)
3',5'-cyclic-AMP phosphodiesterase 4B (Homo sapiens), sequence (Q07343 whole entry, looked up): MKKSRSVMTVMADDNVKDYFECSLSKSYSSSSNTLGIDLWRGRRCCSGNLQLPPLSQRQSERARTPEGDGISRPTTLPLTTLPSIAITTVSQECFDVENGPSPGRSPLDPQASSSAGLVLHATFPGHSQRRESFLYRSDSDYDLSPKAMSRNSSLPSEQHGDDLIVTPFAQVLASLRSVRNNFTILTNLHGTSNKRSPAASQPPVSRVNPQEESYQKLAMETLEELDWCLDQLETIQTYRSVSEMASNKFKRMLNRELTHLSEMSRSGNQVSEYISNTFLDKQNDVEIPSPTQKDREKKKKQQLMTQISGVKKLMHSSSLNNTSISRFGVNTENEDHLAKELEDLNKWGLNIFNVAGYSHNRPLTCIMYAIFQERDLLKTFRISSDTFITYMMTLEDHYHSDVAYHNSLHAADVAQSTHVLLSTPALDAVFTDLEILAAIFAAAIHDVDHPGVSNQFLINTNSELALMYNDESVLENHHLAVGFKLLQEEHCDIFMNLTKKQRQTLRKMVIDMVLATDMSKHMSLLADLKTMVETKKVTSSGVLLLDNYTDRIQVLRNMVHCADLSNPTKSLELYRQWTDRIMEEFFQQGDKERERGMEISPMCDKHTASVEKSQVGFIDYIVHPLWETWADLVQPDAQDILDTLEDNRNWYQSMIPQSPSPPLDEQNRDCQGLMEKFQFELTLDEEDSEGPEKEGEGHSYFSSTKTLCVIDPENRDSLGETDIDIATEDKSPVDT
Method in brief: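 Live HEK293 cells with a modified cyclic nucleotide-gated (CNG) channel report intracellular cAMP via membrane-potential dye fluorescence (ex 535/em 590 nm). Endogenous PDE-IV was targeted. Compounds were tested at up to 22.9 uM final; RO 20-1724 100 uM served as control.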

[15] = target: Cytochrome P450 2C19 (Homo sapiens) (UniProt P33261); experiment: qHTS Assay for Inhibitors and Substrates of Cytochrome P450 2C19 (AID 899); note: potency is the fitted concentration of half-maximal effect; nearly all actives have a fitted effect of over 60% in size
Cytochrome P450 2C19 (Homo sapiens), sequence (P33261 whole entry, looked up): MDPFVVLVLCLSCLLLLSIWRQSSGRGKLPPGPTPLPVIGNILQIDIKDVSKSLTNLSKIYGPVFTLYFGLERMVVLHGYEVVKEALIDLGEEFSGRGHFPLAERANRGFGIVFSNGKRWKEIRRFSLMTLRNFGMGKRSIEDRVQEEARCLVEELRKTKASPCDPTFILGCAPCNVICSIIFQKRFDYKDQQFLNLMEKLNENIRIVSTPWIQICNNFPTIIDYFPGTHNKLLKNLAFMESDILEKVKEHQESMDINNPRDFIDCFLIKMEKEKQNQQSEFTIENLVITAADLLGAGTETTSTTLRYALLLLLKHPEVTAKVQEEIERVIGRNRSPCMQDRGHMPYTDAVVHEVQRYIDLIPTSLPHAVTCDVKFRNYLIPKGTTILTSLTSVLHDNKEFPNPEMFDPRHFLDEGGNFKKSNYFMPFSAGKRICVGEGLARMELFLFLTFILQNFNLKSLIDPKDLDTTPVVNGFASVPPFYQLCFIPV
Method in brief: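 Luminescent read-out of luciferin formed from Luciferin-H EGE (10uM, equal to KM). Enzyme 5nM in 50mM KPO4; compound added, 10 min at 37C, then NADPH regenerating system for 60 min at 37C. Full inhibition defined by 57uM ketoconazole.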

[16] = target: Tumor susceptibility gene 101 protein (Homo sapiens) (UniProt Q99816); experiment: qHTS Assay for Iinhibitors of HIV-1 Budding by Blocking the Interaction of PTAP/TSG101: Hit Validation (AID 651600); note: potency is the fitted concentration of half-maximal effect; nearly all actives have a fitted effect of over 70% in size
Tumor susceptibility gene 101 protein (Homo sapiens), sequence (Q99816 whole entry, looked up, the tested form may be a part): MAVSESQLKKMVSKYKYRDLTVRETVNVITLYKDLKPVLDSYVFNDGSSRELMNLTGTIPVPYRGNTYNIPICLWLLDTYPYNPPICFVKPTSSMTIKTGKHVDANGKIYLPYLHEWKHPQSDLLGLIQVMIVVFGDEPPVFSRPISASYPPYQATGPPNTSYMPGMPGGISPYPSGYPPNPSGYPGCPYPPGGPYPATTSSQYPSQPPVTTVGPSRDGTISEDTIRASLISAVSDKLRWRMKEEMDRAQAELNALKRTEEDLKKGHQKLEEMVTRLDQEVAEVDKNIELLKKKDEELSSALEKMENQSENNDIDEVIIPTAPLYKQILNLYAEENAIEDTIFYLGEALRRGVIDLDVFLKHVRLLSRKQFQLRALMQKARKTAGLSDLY
Method in brief: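 FITC-PTAP peptide (50 nM final) binding to Tsg101 binding domain (10 uM final) was measured by polarization after 20 min at r.t. with compounds, in 10 mM HEPES pH 7.5 buffer with 0.15 M NaCl and 0.01% Tween 20.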

Compound: COCCN1C(=O)/C(=C/c2ccc(N3CCCC3)cc2)SC1=S
- Potency [1]: inactive
- Potency [2]: 112 µM (active)
- Potency [3]: inactive

Compound: CCSC1=NSC2=NC(=O)/C(=C\c3coc4ccccc4c3=O)C(=N)N12
- Potency [1]: inactive
- Potency [4]: inactive
- activity change, negative = inhibition [3]: 72.5% [at 30.8 µM]

Compound: Cc1ccc(-c2nc3ccc(C)cn3c2CC2CCCCC2)cc1
- Potency [1]: inactive
- Potency [4]: inactive
- Potency [3]: inactive

Compound: O=C(NC1CCCC1)c1cccc2c1C(=O)c1ccc(N3CCCCC3)cc1S2(=O)=O
- Potency [1]: inactive
- Potency [4]: inactive
- Potency [3]: inactive
- Potency [5]: inactive

Compound: COc1ccccc1C(=O)Oc1ccc2c(c1)O/C(=C\c1ccncc1)C2=O
- Potency [1]: inactive
- Potency [4]: 84.9 µM (active)
- Potency [3]: inactive
- Potency [5]: 35.5 µM (active)

Compound: N=C(N)c1ccc(N=Nc2c(O)ccc3c2[nH]c2ccccc23)cc1
- Potency [6]: > 11.4 µM
- activity change, negative = inhibition [7]: 13.5%
- Potency [8]: 1.58 µM (active)
- activity change, negative = inhibition [9]: 8.15%
- outcome [10]: inactive
- Potency [11]: > 46 µM
- Potency [12]: > 9.22 µM
- activity change, negative = inhibition [13]: -6.35% [at 11.4 µM]
- Potency [14]: inactive
- Potency [15]: 1.26 µM (active)
- Potency [1]: 56.2 µM (active)
- Potency [4]: inactive
- activity change, negative = inhibition [3]: -5.36% [at 30.8 µM]
- activation [5]: 33.2% [at 30.8 µM]

Compound: COc1ccc(C(=O)N(CCc2ccccc2)Cc2cccs2)c(OC)c1
- Potency [1]: inactive
- Potency [4]: inactive
- Potency [3]: inactive
- Potency [5]: inactive

Compound: CCN1C(=O)C(=CC=CN(C)c2ccccc2)SC1=S
- Potency [1]: inactive
- Potency [4]: inactive
- activity change, negative = inhibition [3]: 12.2% [at 30.8 µM]
- Potency [5]: 11.2 µM (active)

Compound: COc1ccc(-c2nn(-c3ccccc3)cc2/C=C2/SC(=S)N(CCC(=O)O)C2=O)cc1
- Potency [1]: inactive
- Potency [4]: inactive
- Potency [3]: inactive

Compound: CC(C)(C)c1ccc(-n2nc(C#N)c(Cl)cc2=O)cc1
- Potency [1]: 42.6 µM (active)
- Potency [4]: 0.338 µM (active)
- Potency [3]: inactive

Compound: CC(C)CC1=NN2C(=N)/C(=C\c3coc4ccccc4c3=O)C(=O)N=C2S1
- Potency [1]: inactive
- Potency [4]: inactive
- activity change, negative = inhibition [3]: 51.1% [at 30.8 µM]
- Potency [5]: 12.6 µM (active)

Compound: COc1ccc(NC(=O)NS(=O)(=O)c2ccc(C)cc2)cn1
- Potency [1]: inactive
- Potency [4]: inactive
- Potency [3]: inactive
- Potency [5]: 63.1 µM (active)

Compound: N#Cc1cc(Br)ccc1N=C1CCCN1c1ccccc1
- Potency [1]: inactive
- Potency [4]: 3.01 µM (active)
- Potency [3]: inactive
- Potency [5]: inactive

Compound: Cc1cccc(N2CCN(S(=O)(=O)c3ccc4c(c3)CCN4C(=O)CCC(=O)O)CC2C)c1 (stereo unspecified)
- Potency [1]: 47.8 µM (active)
- Potency [4]: inactive
- Potency [3]: inactive
- Potency [5]: inactive

Compound: CCCCn1c(=O)[nH]c2nc3cc(N)ccc3nc2c1=O
- Potency [16]: 6.51 µM (active)
- Potency [1]: inactive
- Potency [4]: inactive
- activity change, negative = inhibition [3]: 79.1% [at 30.8 µM]
- Potency [5]: 12.6 µM (active)

Compound: Brc1ccc(CSc2nccn2-c2ccccc2)cc1
- Potency [1]: inactive
- Potency [4]: inactive
- Potency [3]: inactive
- Potency [5]: 1.58 µM (active)

Compound: CC(=O)CCc1oc2c([N+](=O)[O-])cccc2c1-c1ccc(C)o1
- Potency [1]: inactive
- Potency [4]: inactive
- Potency [3]: inactive

Compound: COC(=O)c1ccc(Cn2nc(-c3cc(C)ccc3C)ccc2=O)cc1
- Potency [1]: inactive
- Potency [4]: inactive
- Potency [3]: inactive
- Potency [5]: inactive

Compound: C=Cc1ccc(CC2(C)C(=O)Nc3ccc(-c4cccnc4)cc32)cc1 (stereo unspecified)
- Potency [1]: inactive
- Potency [4]: inactive
- Potency [3]: inactive

Compound: O=C1C=C(c2c(O)ccc3ccccc23)c2ccccc2C1=O
- Potency [1]: 67.5 µM (active)
- Potency [4]: 47.8 µM (active)
- Potency [3]: inactive
- Potency [5]: 35.5 µM (active)

Compound: CCOC(=O)c1ccc2[nH]cc(C(C)=O)c(=O)c2c1
- Potency [1]: inactive
- Potency [4]: inactive
- Potency [3]: inactive

Compound: CNC(=O)c1csc(Cc2c(Cl)sc3ccc(Cl)cc23)n1
- Potency [1]: inactive
- Potency [4]: inactive
- Potency [3]: inactive

Compound: CCN1CCc2c(sc(NC(=O)Nc3ccc(Cl)c(Cl)c3)c2C(N)=O)C1
- Potency [1]: inactive
- Potency [4]: 84.9 µM (active)
- Potency [3]: 100 µM (active)
- Potency [5]: 112 µM (active)

Compound: CC1=CC2=NC(=O)/C(=C/c3coc4ccccc4c3=O)C(=N)N2O1
- Potency [1]: inactive
- Potency [4]: 75.7 µM (active)
- Potency [3]: inactive
- Potency [5]: 39.8 µM (active)

Compound: Cc1ccc(S(=O)(=O)/N=C2\C=C(NS(=O)(=O)c3ccccc3)C(=O)c3ccccc32)cc1
- Potency [1]: 26.9 µM (active)
- Potency [4]: 16.9 µM (active)
- Potency [3]: inactive
- Potency [5]: inactive

Compound: COC(=O)c1sc(S(=O)(=O)N2CCCCC2C)c(C(=O)OC)c1C (stereo unspecified)
- Potency [1]: inactive
- Potency [4]: 53.6 µM (active)
- Potency [3]: inactive
- Potency [5]: inactive

Compound: CCCN1CC=C2C(C#N)=C(N)C(C#N)(C#N)C(c3cccc(OC)c3OC)C2C1 (stereo unspecified)
- Potency [1]: inactive
- Potency [4]: 12 µM (active)
- Potency [3]: inactive

Compound: COc1ccccc1N1N=C(C(=O)c2ccccc2)C2C(=O)N(c3ccc(Br)cc3)C(=O)C21 (stereo unspecified)
- Potency [1]: inactive
- Potency [4]: inactive
- Potency [3]: inactive
- Potency [5]: 17.8 µM (active)

Compound: O=C(NCCOc1ccccc1F)c1ccccc1SCc1ccc(F)cc1
- Potency [1]: inactive
- Potency [4]: 10.7 µM (active)
- Potency [3]: inactive
- Potency [5]: inactive

Compound: CC1CC1c1ccc(/C=C(\C#N)C(=O)Nc2cc(Cl)ccc2Cl)o1 (stereo unspecified)
- Potency [1]: inactive
- Potency [4]: inactive
- Potency [3]: inactive
- Potency [5]: inactive
